Screens from PubChem.
hgDAF-12 ag = H. glycines DAF-12 receptor agonists, primary screen, cell-based, luminescence, HEK293, GAL4 fusion, UAS-luciferase; Nuclear hormone receptor DAF-12 (Heterodera glycines), GAL4 fusion; HEK293 GAL4-hgDAF12 UAS-luciferase reporter, agonist luminescence; normalized to butyrate control; activation, % at 6.8 µM; actives 1.8% (n = 370,000); AID 687014, 2013;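 active = activation above a cutoff set at the mean of all screened compounds plus 3 SD, cut at about 10% in these data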;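 also: 0% = DMSO wells and 100% = sodium butyrate wells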
DAX1 inh-1 = DAX1 (NR0B1) inhibitors, primary screen, cell-based, HEK293, Gal4-DAX1, luciferase luminescence; AID 504766, 2011; inhibition, % at 6.75 µM; Nuclear receptor subfamily 0 group B member 1 (Homo sapiens), P51843; HEK293 Gal4-DAX1 luciferase reporter; actives 0.99% (n = 340,000);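 active = inhibition above the mean over all tested compounds plus 3 SD, cut at about 4.2% in these data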;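 also: 0% = DAX1-transfected cells with DMSO and 100% = empty-vector control cells with DMSO; inhibition shows as a rise in luminescence from relieved DAX1 repression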
ssDAF-12 act = S. stercoralis DAF-12 nuclear receptor activators, primary screen, cell-based, luminescence, HEK293, GRIP1 co-expression, lit1-tk-luc; HEK293 ssDAF-12/GRIP1 lit1-tk-luc reporter; % of 3 µM dafachronic acid response; activation, % at 6.8 µM; actives 1% (n = 370,000); AID 652126, 2013;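 active = activation above the mean over all tested compounds plus 3 SD, cut at about 0.9% in these data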;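 also: 0% = DMSO-only wells and 100% = 3 µM delta7-dafachronic acid wells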
DAX1 inh-2 = DAX1 (NR0B1) inhibitors on StAR promoter, primary screen, cell-based, luminescence, SF-1 (NR5A1), full-length DAX-1 | HEK293T StAR-luciferase reporter, SF-1/DAX-1 repression relief | inhibition, % at 6.8 µM | actives 1.1% (n = 370,000) | AID 652010, 2013;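 active = inhibition above the mean over all tested compounds plus 3 SD, cut at about 3.6% in these data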;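 also: 0% = DAX-1 cells with DMSO and 100% = cells lacking DAX-1 with DMSO; higher inhibition means more luminescence from relief of DAX-1 repression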
hcDAF12 agonist = H. contortus DAF-12 nuclear receptor activators, primary screen, cell-based, luminescence, HEK293, lit1-tk-luc reporter. activation, % at 6.8 µM. AID 652067, 2013. actives 1.4% (n = 370,000). HEK293 hcDAF-12 lit1-tk-luc reporter; 0% DMSO, 100% Δ7-dafachronic acid;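 active = activation above the mean of all tested compounds plus 3 SD, cut at about 5.5% in these data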;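 also: 100% = response to 3 µM Δ7-dafachronic acid high control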
LXRb hcDAF ctr = LXR agonists, Gal4 luciferase reporter, confirmation, counter-screen for hcDAF-12 agonist project, cell-based, luminescence, HEK293, H. contortus campaign | shares compounds with hcDAF12 agonist | HEK293 Gal4-LXR tk-luc reporter, 24 h; normalized: DMSO 0%, positive control 100% | activation, % at 6.8 µM | 3,400 tested, under 10 active;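 active = mean percent activation of the reporter above a cutoff set as the average over tested compounds plus their standard deviation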
Target sequence (P55055 whole entry, looked up, the tested form may be a part): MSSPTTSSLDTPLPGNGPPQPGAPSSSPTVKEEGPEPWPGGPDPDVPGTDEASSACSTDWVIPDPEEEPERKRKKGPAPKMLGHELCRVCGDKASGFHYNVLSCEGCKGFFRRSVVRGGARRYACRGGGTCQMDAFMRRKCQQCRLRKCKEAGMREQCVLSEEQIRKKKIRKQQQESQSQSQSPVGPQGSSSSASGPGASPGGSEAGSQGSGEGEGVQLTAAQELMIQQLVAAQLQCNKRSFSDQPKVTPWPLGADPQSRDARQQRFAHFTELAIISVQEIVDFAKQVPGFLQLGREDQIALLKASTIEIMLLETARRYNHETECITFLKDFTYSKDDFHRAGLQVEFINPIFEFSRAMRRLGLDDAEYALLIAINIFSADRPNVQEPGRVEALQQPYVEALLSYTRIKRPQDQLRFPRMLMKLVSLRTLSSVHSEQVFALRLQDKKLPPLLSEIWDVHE
hcDAF12 ag = H. contortus DAF-12 receptor agonists, confirmation, cell-based, luminescence, HEK293, lit1-tk-luc, triplicate; shares compounds with hcDAF12 agonist; actives 61% (n = 3,400); activation, % at 6.8 µM; HEK293 hcDAF-12 lit1-tk-luc reporter; % of Δ7-dafachronic acid response; AID 743032, 2013;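 active = mean activation across triplicate tests above the threshold derived from the earlier primary screen, cut at about 5.5% in these data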;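 also: 0% = DMSO only wells and 100% = 3 µM Δ7-dafachronic acid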
Numbers without * were called inactive; / = no result given; ! = not confirmed by another sample. Shown are actives, neighbours in structure and some others; about 4.1% of the full set was active somewhere.

SMILES | hgDAF-12 ag | DAX1 inh-1 | ssDAF-12 act | DAX1 inh-2 | hcDAF12 agonist | LXRb hcDAF ctr | hcDAF12 ag
Fc1cccc(Cc2c(-c3cccc(Br)c3)nc3c(Cl)cc(C(F)(F)F)cn23)c1 | 1 | / | 0 | 0 | 6.6* | 0 | 1
COc1ccc(/C=C2\CC3(OC(=O)c4ccccc4)CCCN2C3)cc1 (stereo not given) | -1 | / | -2 | -1 | -3 | / | /
O=C(Nc1ccc(F)cc1)C1COc2ccccc2O1 (stereo not given) | 6 | 1 | 0 | 0 | 2 | / | /
COc1ccccc1C(=O)NC(=S)Nc1ccccc1N1CCCC1 | -2 | 2 | 0 | -2 | 7.1* | 0 | 7.6*
O=C(Cn1c(-c2cncs2)nc2ccccc21)N1CCOCC1 | 1 | / | -1 | -1 | -2 | / | /
CN(C)c1cccc(/C=C(\C#N)c2ccccc2)c1 | 19* | 0 | 1.2* | -1 | 7.1* | 2 | 9.0*
Cc1nc(-c2ccc(NC(=O)c3ccccc3)cc2)cs1 | 12* | -2 | 1.2* | 4.5* | 6.7* | 2 | 8.0*
COc1ccc2nc3oc(C(=O)N4CCC(C(N)=O)CC4)cc3cc2c1 | 1 | 1 | -1 | 0 | -2 | / | /
COCC(=O)N1CCCC(C(=O)c2ccc(-c3ccccc3)c(F)c2)C1 (stereo not given) | 1 | -1 | -2 | 2 | 0 | / | /
Cc1ccc2c(C)nc(/N=C(\N)NC(=O)N3c4ccccc4Sc4ccccc43)nc2c1 | 3 | 0 | 0 | 0 | 10*! | 0 | -1
Cc1ccc(C2Nc3ccccc3-c3nc4ccccc4n32)o1 (stereo not given) | 12* | -1 | 0 | 0 | 6.7* | 1 | 2
O=C(c1ccccc1)C1Oc2ccccc2C2CC(c3cccs3)=NN12 (stereo not given) | 7 | 4 | -1 | 2 | 8.3* | 0 | 3
O=C(N/N=C/c1cccnc1)c1cccc(Br)c1 | 1 | 2 | -1 | 1 | 3 | / | /
Cc1cccc(C(=O)NNC(=O)c2ccc(Cl)cc2)c1O | 5 | 1 | 0 | 2 | 7.1* | 0 | 5.9*
O=C(O)c1ccccc1NC(=O)c1cc2ccccc2oc1=O | 2 | 1 | -1 | 1 | 2 | / | /
CC(=O)n1nc(-c2ccccc2)cc1-c1ccccc1 | 12* | 4.6* | 1.6* | 1 | 14* | 1 | 16*
CC(=O)/C(=N\Nc1ccccc1)Sc1nncn1C | 2 | 1 | 0 | 0 | 8.4* | 0 | 3
CCCNS(=O)(=O)c1cc(CN2C(=O)c3cccnc3C2=O)ccc1OC | 0 | -1 | -1 | 0 | 0 | / | /
CC(=O)c1cccc(NC(=S)NC(=O)c2ccc(Cl)cc2)c1 | 9 | 2 | -1 | 1 | 1 | / | /
CC(C)(C)c1ccc(-c2nnc3sc(COc4ccccc4)nn23)cc1 | 1 | / | -1 | 0 | 2 | / | /
COc1ccc(C(=O)CSc2nc(C)cc(=O)[nH]2)cc1 | 1 | 0 | -1 | 0 | 1 | / | /
COc1cc(/C=C/C(=O)C2C(=O)C=C(C)OC2=O)cc(OC)c1O (stereo not given) | -2 | 0 | 0 | 0 | 3 | / | /
Cc1cccc(N2O[C@H]3C=C[C@@H]2C3)n1 | 2 | / | 0 | 0 | 9.4* | 0 | 5.6*
CCc1ccc2c(c1)C(=O)c1ccccc1C2=O | 11* | 0 | 2.5* | 1 | 8.0* | 1 | 9.8*
C=CCN1C(=O)c2n[nH]c(C)c2C1c1ccc(C)cc1 (stereo not given) | -1 | / | -1 | 0 | 1 | / | /
SMILES | hgDAF-12 ag | DAX1 inh-1 | ssDAF-12 act | DAX1 inh-2 | hcDAF12 agonist | LXRb hcDAF ctr | hcDAF12 ag
CCC(CO)Nc1cccc2c1S(=O)(=O)N(Cc1cn(Cc3ccc(Cl)cc3)nn1)Cc1ccccc1O2 (stereo not given) | -1 | / | -2 | -1 | -3 | / | /
CN1C(=O)/C(=C\c2ccccc2F)Sc2ccc(C(=O)NC3CCN(Cc4ccccc4)CC3)cc21 | -5 | -3 | -1 | -1 | -4 | / | /
c1cncc(-c2nc(-c3ccc4c(c3)OCO4)cs2)c1 | 12* | 1 | 0 | 2 | 6.8* | 1 | 5
Cc1cccc2c3nc4ccccc4nc3n(C)c12 | 9 | 2 | 1 | 1 | 6.7* | 1 | 11*
O=C1N(Cc2ccccc2)c2ccccc2C12CCCc1sc(CCc3ccccc3)nc12 (stereo not given) | -1 | / | -2 | 0 | -2 | / | /
COc1cccc(/C=C/C(=O)OCC(=O)c2c[nH]c3ccccc23)c1OC | 0 | -2 | -1 | -1 | 0 | / | /
CC(=O)c1c(C)[nH]c(C(=O)OCC(=O)Nc2cc(Cl)ccc2[N+](=O)[O-])c1C | 1 | -1 | -1 | 0 | 7.0* | 0 | 0
CN1CCN(c2cnn(-c3ccccc3)c(=O)c2Br)CC1 | 3 | 0 | -1 | 1 | 0 | / | /
COC(=O)c1ccccc1NC(=O)COC(=O)c1cccnc1 | 1 | 1 | -1 | 0 | -1 | / | /
CC(=O)Nc1cccc(C(=O)N/N=C/c2c[nH]c3ccccc23)c1 | 9 | 1 | 0.9* | 0 | 8.5* | 0 | 4
O=C(Cn1cc([N+](=O)[O-])cn1)NCc1cc2ccccc2[nH]1 | 2 | 0 | 0 | 0 | 8.0* | 0 | 4
Cc1cc(C)cc(C(=O)OCC(=O)NCc2cccs2)c1 | 0 | 2 | -2 | 0 | -3 | / | /
O=C(N=C1N(Cc2ccccc2)C[C@]2(C=C3CCCCC3n3c(=O)n(-c4ccccc4)c(=O)n32)N1C(=O)OCc1ccccc1)c1ccccc1 (stereo not given in full) | 0 | / | -1 | 1 | -2 | / | /
O=C(/C=C/Nc1cccc([N+](=O)[O-])c1)c1cccs1 | 13* | 3 | 1.8* | 2 | 13* | 2 | 14*
COc1cc2c(CCNC(C)=O)c[nH]c2cc1Cl | -1 | -1 | -1 | 1 | -2 | / | /
c1ccc(Nc2nc(-c3ccccn3)cs2)cc1 | 13* | 1 | 1.3* | 2 | 13* | 2 | 11*
COC(=O)CC[C@H](/C=C/C(=O)OC(C)(C)C)Sc1ccc(C(C)(C)C)cc1 | -1 | / | -1 | -1 | -1 | / | /
